Source: the supplement of paper PMC7156485
A number with no mark means an inactive call.

system: TDF; experiment: H1.0 immunofluorescence intensity relative to DMSO (% of DMSO); higher = stronger H1.0 induction, active = 120 or more; conditions: concentration: 10 µM; 24 h
How it was run: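 After 24 h at 37 °C with compounds at 10 µM, in triplicate, HCC1569 and TDF cells were fixed with 3.7% formaldehyde. Immunostaining used a rabbit anti-H1.0 antibody and an AlexaFluor 647 secondary, with DAPI, and six fields per well were imaged at ×10. H1.0 nuclear intensity or cell number is presented as percent of the plate control, from the median of replicates, with HCC1569 values smoothed for positional effects.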
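Also: TDF is a line of transformed human dermal fibroblasts of mesenchymal origin.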

Row | SMILES | H1.0 immunofluorescence intensity
1 | CC12C=CC(=O)C=C1CCC1C2C(O)CC2(C)C1CCC2(O)C(=O)CO (stereo not given) [Prednisolone] | 84.9
2 | CC(N)(Cc1ccc(O)c(O)c1)C(=O)O (racemic) | 90.9
3 | COc1c2occc2cc2ccc(=O)oc12 [Xanthotoxin] | 106
4 | CC1CCN(CCC2CCCN2S(=O)(=O)c2cccc(O)c2)CC1.Cl (stereo not given) | 92.1
5 | Cl.c1ccc(-n2c(C3=NCCN3)cc3ccccc32)cc1 | 105
6 | Oc1cccc(-c2nc(N3CCOCC3)c3oc4ncccc4c3n2)c1 | 88
7 | CC[N+](CC)(CC)CC(=O)Nc1c(C)cccc1C.[Br-] [Lidocaine N-ethyl bromide quaternary salt] | 88.4
8 | CC1CNCCN1S(=O)(=O)c1cccc2cnccc12.Cl.Cl (stereo not given) [H-7 dihydrochloride] | 107
9 | C1CCC(C(CC2CCCCN2)C2CCCCC2)CC1.O=C(O)C=CC(=O)O (stereo not given) | 273 (active)
10 | CCCCCC=CCC=CCCCCCCCCCCCC(=O)O [13(Z),16(Z)-Docosadienoic acid] | 104
11 | O=c1ccc2cc(O)c(O)cc2o1 [Esculetin] | 99.6
12 | CN1C(=O)CCC1c1cccnc1 (single isomer, unassigned; (-)) [(-)-Cotinine] | 93.5
13 | CC1(C)CC=C(c2ccccc2)c2cc(/C=C/c3ccc(C(=O)O)cc3)ccc21 | 101
14 | COc1ccccc1N1CCN(CCCCNC(=O)c2ccc3ccccc3c2)CC1 | 106
15 | O=C([O-])c1cc2cc(Cc3cccnc3)ccc2o1.[Na+] [Furegrelate sodium] | 88.5
16 | CC(C)Cc1ccc(CC(=O)O)cc1 [(4-isobutylphenyl)acetic acid] | 91.5
17 | CC1=C(C)C(=O)C(CCCCC#CCCCC#CCO)=C(C)C1=O [Docebenone] | 103
18 | CCCCC(C)(C)C(O)C=CC1C(O)CC(=O)C1CC=CCCCC(=O)O (stereo not given) [16,16-Dimethyl-prostaglandin E2] | 94.7
19 | CC(C=Cc1cccc(Oc2ccc(F)cc2)c1)N(O)C(N)=O (stereo not given) | 102
20 | Cc1ccc2c(c1)C(N1CCN(C)CC1)=Nc1cccnc1N2 | 89.8

Row | SMILES | H1.0 immunofluorescence intensity
21 | CCn1cc(C(=O)O)c(=O)c2cc(F)c(N3CCN(C)CC3)cc21.CS(=O)(=O)O.O.O [Pefloxacine mesylate dihydrate] | 96.4
22 | CCCCC1CCC(c2nc(-c3ccncc3)no2)CC1 (stereo not given) [4-[5-(4-butylcyclohexyl)-1,2,4-oxadiazol-3-yl]pyridine] | 108
23 | O=C([O-])c1cc(=O)c2c(OCC(O)COc3cccc4oc(C(=O)[O-])cc(=O)c34)cccc2o1.[Na+].[Na+] [Disodium Cromoglycate] | 90.6
24 | CC1=CC(=O)C2=C(C)CCC3C(C)C(=O)OC3C12 (stereo not given) [Leucomisine] | 96.5
25 | Cl.NCCNC(=O)c1ncsc1-c1cccc(F)c1 [Ro 41-1049 hydrochloride] | 97.4
26 | CCCCCCCCC=CCCCCCCCCCC(=O)O [11(E)-Eicosenoic acid] | 101
27 | CCC=CCC=CCC=CCC=CCC=CCC=CCCC(=O)O [Docosahexaenoic acid] | 104
28 | CS(=O)c1ccc(-c2nc(-c3ccc(F)cc3)c(-c3ccncc3)[nH]2)cc1.Cl (stereo not given) | 94.5
29 | C[C@H]1CN(C[C@H](Cc2ccccc2)C(=O)NCC(=O)O)CC[C@@]1(C)c1cccc(O)c1 | 88.5
30 | O=C1NC(C(=O)O)CS1 (stereo not given) [Procysteine] | 97.1
31 | COC(=O)C1C2CC3c4[nH]c5cc(OC)ccc5c4CCN3CC2CC(OC(=O)c2cc(OC)c(OC)c(OC)c2)C1OC (single isomer, unassigned; (-)) [(-)-Isoreserpine] | 102
32 | Cc1cc2nc3c(=O)[nH]c(=O)nc-3n(C)c2cc1C=O | 91
33 | O=C1c2c(O)cc(O)cc2O[C@H](c2cc(O)c(O)c(O)c2)[C@H]1O | 98.9
34 | CCCCCCCC/C=C\CCCCCCCC(=O)NCC(=O)O [[(9Z)-9-octadecenoylamino]acetic acid] | 96.9
35 | CCCCCCCCCCCCCCC(O)C(O)C(N)CO (stereo not given) [Phytosphingosine] | 124 (active)
36 | CC1C(=O)OC2C(O)C34C5CC(C(C)(C)C)C36C(OC(=O)C6O)OC4(C(=O)O5)C12O (stereo not given) [Ginkgolide B] | 101
37 | CON(C)C(=O)[C@H](O)[C@H](Cc1ccccc1)NC(=O)c1cc2cc(Cl)ccc2[nH]1 | 88.1
38 | OC1c2ccccc2N=C2CCCN21 (stereo not given) [Peganole] | 95.3
39 | COc1cc2ncc(-c3ccccc3)nc2cc1OC | 94
40 | O=c1cc(-c2ccc(O)cc2)oc2cc(O)c(C3OC(CO)C(O)C(O)C3O)c(O)c12 (stereo not given) [Isovitexin] | 94.3
